The source of these data is paper PMC7862700, “An all-to-all approach to the identification of sequence-specific readers for epigenetic DNA modifications on cytosine”.

What all share (assay): DAPPL (digital affinity profiling via proximity ligation, sequencing); 10 mM Tris-HCl pH 7.5, 50 mM NaCl, 1 mM DTT, 4% glycerol, room temperature, 30 min; GST-TFs on glutathione beads, 16-mer random dsDNA library, 0.1% formaldehyde crosslink after washing; high values mean tight binding
Experiment [1] addresses T1, FLI1 (Homo sapiens, UniProt Q01543 1-452).
T1 sequence: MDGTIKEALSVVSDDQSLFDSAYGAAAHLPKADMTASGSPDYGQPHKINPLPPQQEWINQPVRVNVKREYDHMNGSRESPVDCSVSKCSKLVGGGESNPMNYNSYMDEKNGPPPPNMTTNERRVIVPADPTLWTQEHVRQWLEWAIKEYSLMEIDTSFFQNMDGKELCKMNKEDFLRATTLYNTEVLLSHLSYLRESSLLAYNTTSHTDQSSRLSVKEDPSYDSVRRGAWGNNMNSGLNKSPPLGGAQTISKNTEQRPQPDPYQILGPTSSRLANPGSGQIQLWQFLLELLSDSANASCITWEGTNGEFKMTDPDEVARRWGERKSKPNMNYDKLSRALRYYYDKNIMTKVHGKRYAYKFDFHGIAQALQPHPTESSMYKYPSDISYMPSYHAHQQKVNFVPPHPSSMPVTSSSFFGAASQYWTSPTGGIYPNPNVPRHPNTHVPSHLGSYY
The note with it: protein: recombinant; tags: N-terminal GST; dsDNA, one strand shown. In a few lines: (§1)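 In yeast, human transcription factors were expressed with a GST fusion, then pulled down on glutathione beads and given DNA barcodes. Pooled with a tag-only sample, they were exposed to 200 nmole of a 16-mer random double-stranded DNA library (Tris/NaCl/DTT/glycerol buffer, room temperature, 30 min), washed, crosslinked with 0.1% formaldehyde, proximity-ligated using BsaI/T4 ligase for 1 h at 37 °C, PCR-amplified and read on an Illumina NextSeq500. Each hexamer's frequency of reads for a factor, divided by the matching frequency for the tag-only sample, gives the binding signal.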

Experiment [2] deals with T2, ELK1 (Homo sapiens, UniProt P19419 1-428).
T2 sequence: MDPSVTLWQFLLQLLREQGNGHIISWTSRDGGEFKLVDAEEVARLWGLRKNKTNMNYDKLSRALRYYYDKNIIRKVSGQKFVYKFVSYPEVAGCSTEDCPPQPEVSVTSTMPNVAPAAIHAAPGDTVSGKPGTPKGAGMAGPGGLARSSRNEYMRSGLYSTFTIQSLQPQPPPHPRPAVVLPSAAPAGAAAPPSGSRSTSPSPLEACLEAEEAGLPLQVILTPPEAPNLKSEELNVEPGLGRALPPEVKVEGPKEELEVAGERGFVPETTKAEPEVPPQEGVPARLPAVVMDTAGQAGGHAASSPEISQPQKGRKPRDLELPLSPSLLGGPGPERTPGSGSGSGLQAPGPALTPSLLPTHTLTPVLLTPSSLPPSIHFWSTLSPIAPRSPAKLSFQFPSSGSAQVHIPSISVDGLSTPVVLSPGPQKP
Conditions: protein: recombinant; tags: N-terminal GST; dsDNA, one strand shown. An outline of the steps: as §1

Experiment [3] has as its target T3, GABPA (Homo sapiens, UniProt Q06546 1-454).
T3 sequence: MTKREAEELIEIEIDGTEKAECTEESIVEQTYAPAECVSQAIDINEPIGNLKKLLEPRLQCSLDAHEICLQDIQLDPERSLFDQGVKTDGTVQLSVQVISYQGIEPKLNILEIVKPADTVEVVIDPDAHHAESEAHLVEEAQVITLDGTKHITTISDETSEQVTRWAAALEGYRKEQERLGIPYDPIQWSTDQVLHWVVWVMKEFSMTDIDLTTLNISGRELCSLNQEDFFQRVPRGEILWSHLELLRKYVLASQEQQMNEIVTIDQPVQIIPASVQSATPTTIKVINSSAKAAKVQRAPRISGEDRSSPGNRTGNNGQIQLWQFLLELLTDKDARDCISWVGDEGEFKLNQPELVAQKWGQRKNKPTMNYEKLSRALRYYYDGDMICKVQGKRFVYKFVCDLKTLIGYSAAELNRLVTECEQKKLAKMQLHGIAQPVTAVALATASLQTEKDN
Conditions: protein: recombinant; tags: N-terminal GST; dsDNA, one strand shown. An outline of the steps:
as §1

Experiment [4] deals with T4, ERG (Homo sapiens, UniProt P11308 1-479).
T4 sequence: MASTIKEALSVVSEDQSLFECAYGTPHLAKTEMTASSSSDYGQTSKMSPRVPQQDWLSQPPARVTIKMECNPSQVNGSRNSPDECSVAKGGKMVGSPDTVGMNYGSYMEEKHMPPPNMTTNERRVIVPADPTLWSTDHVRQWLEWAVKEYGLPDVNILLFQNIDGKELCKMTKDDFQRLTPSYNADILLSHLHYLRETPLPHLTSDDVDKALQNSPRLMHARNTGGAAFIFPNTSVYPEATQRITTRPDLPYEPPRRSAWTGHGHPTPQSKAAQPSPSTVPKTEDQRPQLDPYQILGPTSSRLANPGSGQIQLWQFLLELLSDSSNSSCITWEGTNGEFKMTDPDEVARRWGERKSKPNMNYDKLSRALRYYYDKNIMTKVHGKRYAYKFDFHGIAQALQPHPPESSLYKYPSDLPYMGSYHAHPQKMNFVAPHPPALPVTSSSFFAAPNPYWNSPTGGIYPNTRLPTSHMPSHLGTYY
Conditions: protein: recombinant; tags: N-terminal GST; dsDNA, one strand shown. An outline of the steps: as §1

Experiment [5] has as its target ELF1 (Homo sapiens, UniProt P32519 1-619). The note with it: protein: recombinant; tags: N-terminal GST; dsDNA, one strand shown. In a few lines: as §1
Experiment [6] deals with T5, EHF (Homo sapiens, UniProt Q9NZC4 1-300).
T5 sequence: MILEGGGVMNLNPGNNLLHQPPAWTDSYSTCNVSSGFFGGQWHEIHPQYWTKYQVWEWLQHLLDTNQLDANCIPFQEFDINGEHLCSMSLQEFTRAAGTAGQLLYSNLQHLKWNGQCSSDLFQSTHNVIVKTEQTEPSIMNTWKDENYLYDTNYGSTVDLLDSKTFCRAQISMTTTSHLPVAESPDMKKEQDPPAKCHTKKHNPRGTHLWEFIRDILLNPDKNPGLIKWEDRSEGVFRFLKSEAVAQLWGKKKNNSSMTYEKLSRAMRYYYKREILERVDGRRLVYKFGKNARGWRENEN
The note with it: protein: recombinant; tags: N-terminal GST; dsDNA, one strand shown. An outline of the steps: as §1

The target of experiment [7] is SPI1 (Homo sapiens, UniProt P17947 1-270). Conditions: protein: recombinant; tags: N-terminal GST; dsDNA, one strand shown. In a few lines:
as §1

Experiment [8] deals with SPIB (Homo sapiens, UniProt Q01892 1-262). The note with it: protein: recombinant; tags: N-terminal GST; dsDNA, one strand shown. An outline of the steps: as §1
Experiment [9] deals with T6, ELK3 (Homo sapiens, UniProt P41970 1-407).
T6 sequence: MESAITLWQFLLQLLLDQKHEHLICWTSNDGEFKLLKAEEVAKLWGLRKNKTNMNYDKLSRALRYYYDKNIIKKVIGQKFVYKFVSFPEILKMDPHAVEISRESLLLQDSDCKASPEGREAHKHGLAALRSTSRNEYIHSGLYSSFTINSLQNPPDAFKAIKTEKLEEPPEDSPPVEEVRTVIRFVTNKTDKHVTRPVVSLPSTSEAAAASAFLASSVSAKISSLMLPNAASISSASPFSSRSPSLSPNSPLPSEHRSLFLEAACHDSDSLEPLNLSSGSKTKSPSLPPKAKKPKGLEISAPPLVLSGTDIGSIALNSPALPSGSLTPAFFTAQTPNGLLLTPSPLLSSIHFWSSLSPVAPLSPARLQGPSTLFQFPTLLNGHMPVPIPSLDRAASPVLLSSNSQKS
Conditions: protein: recombinant; tags: N-terminal GST; dsDNA, one strand shown. In a few lines:
as §1

Experiment [10] has as its target T7, FEV (Homo sapiens, UniProt Q99581 1-238).
T7 sequence: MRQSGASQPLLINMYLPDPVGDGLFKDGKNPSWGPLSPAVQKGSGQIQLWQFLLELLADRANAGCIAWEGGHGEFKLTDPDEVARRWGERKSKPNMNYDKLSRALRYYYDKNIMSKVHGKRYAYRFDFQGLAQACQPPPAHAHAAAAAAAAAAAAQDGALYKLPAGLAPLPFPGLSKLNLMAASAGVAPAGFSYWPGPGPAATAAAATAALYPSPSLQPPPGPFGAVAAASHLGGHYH
The note with it: protein: recombinant; tags: N-terminal GST; dsDNA, one strand shown. In a few lines:
as §1

The target of experiment [11] is ETV5 (Homo sapiens, UniProt P41161 1-510). The note with it: protein: recombinant; tags: N-terminal GST; dsDNA, one strand shown. In a few lines: as §1
Experiment [12] deals with HSF1 (Homo sapiens, UniProt Q00613 1-529). Conditions: protein: recombinant; tags: N-terminal GST; chain copies: 3; dsDNA, one strand shown. An outline of the steps:
as §1

For experiment [13], the target named is T8, SPIC (Homo sapiens, UniProt Q8N5J4 1-248).
T8 sequence: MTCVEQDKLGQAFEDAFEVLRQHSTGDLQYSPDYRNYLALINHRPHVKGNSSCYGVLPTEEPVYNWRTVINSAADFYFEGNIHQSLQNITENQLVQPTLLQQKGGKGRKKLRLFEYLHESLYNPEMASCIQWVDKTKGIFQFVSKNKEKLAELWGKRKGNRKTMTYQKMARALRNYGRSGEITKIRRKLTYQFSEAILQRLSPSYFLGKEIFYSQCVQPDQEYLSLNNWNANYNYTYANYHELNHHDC
The note with it: protein: recombinant; tags: N-terminal GST; dsDNA, one strand shown. An outline of the steps: as §1

Experiment [14] concerns the target ELF4 (Homo sapiens, UniProt Q99607 1-663). Conditions: protein: recombinant; tags: N-terminal GST; dsDNA, one strand shown. In a few lines:
as §1

Experiment [15] concerns the target T9, ELK4 (Homo sapiens, UniProt P28324-2 1-405).
T9 sequence: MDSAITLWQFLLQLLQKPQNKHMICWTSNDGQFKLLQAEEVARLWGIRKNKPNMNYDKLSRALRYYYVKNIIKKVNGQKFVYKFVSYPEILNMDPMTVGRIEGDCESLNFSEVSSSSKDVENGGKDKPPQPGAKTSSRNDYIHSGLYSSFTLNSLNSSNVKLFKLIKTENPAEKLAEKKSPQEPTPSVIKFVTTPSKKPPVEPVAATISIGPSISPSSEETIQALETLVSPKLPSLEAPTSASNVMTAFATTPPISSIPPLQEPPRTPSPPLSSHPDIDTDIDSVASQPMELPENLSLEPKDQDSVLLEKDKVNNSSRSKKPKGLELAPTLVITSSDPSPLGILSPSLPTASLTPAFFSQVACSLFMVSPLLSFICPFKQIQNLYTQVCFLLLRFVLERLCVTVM
Conditions: protein: recombinant; tags: N-terminal GST; dsDNA, one strand shown. An outline of the steps: as §1

The target in experiment [16] is T10, ETV2 (Homo sapiens, UniProt O00321 1-342).
T10 sequence: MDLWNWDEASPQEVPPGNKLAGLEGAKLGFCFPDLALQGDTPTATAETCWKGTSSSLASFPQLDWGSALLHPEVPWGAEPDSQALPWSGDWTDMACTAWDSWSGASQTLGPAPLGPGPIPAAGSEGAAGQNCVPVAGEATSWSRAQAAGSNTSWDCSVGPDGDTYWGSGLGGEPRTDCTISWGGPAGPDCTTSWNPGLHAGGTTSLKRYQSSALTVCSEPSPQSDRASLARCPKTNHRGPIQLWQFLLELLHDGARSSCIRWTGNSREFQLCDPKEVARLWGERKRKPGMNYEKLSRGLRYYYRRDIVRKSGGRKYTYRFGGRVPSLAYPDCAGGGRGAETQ
The note with it: protein: recombinant; tags: N-terminal GST; dsDNA, one strand shown. In a few lines:
as §1

For experiment [17], the target named is T11, ELF3 (Homo sapiens, UniProt P78545 1-371).
T11 sequence: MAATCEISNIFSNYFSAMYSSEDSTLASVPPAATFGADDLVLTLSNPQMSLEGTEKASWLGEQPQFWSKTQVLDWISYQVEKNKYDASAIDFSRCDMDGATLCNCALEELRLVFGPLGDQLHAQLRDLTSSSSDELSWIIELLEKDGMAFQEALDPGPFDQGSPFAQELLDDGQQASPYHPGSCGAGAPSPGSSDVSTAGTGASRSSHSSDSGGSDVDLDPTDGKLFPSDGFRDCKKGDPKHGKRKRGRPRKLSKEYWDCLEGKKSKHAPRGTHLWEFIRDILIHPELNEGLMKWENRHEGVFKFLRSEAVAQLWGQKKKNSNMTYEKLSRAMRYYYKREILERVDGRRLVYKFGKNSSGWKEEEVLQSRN
The note with it: protein: recombinant; tags: N-terminal GST; dsDNA, one strand shown. An outline of the steps:
as §1

The target in experiment [18] is CRX (Homo sapiens, UniProt O43186 1-299). Conditions: protein: recombinant; tags: N-terminal GST; dsDNA, one strand shown. In a few lines:
as §1

Experiment [19] addresses ETV1 (Homo sapiens, UniProt P50549 1-477). Conditions: protein: recombinant; tags: N-terminal GST; dsDNA, one strand shown. In a few lines: as §1

Chain of ETV1 (P50549 whole entry): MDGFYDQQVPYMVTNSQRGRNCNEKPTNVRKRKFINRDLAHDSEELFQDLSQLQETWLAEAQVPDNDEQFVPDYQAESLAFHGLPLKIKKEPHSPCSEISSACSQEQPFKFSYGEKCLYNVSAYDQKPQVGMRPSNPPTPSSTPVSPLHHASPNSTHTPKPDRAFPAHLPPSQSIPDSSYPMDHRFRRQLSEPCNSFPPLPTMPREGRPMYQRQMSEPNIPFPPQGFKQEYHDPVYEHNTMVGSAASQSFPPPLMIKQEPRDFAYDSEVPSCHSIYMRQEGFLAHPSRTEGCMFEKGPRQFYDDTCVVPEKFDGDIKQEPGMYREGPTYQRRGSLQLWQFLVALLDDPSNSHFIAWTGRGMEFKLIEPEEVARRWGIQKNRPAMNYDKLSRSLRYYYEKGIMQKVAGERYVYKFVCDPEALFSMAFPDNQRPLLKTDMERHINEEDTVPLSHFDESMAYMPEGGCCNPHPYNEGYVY
Chain of SPIB (Q01892 whole entry): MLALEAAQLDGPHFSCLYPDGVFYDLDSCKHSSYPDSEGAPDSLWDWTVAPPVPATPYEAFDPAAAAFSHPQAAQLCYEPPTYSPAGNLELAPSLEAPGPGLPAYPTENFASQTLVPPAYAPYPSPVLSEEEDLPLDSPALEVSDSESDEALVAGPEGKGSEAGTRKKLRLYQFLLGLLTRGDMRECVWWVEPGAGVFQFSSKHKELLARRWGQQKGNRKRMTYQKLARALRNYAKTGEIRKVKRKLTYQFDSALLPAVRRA
Chain of CRX (O43186 whole entry): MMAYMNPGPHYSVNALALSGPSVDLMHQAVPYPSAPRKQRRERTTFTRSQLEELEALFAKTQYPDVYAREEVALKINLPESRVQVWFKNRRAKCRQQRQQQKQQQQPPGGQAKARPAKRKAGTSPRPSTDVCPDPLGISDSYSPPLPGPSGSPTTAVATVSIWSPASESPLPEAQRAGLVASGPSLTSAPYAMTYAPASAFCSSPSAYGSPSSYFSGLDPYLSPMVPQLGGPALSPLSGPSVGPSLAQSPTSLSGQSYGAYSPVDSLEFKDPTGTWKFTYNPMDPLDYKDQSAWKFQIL
Chain of ETV5 (P41161 whole entry): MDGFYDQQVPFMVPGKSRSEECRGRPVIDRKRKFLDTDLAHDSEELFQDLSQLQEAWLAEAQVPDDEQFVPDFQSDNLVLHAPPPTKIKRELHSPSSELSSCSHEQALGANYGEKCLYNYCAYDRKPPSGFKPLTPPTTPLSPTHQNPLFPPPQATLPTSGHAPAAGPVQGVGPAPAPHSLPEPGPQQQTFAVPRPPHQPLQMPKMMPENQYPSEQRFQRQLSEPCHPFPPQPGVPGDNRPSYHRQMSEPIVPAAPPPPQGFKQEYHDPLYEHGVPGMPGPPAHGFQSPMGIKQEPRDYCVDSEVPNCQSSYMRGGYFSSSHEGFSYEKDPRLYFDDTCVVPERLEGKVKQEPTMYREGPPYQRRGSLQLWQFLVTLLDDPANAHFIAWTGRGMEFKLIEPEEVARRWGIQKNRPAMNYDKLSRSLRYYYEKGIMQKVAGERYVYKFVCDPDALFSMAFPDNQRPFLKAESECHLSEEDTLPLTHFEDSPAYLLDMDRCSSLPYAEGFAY
Chain of ELF1 (P32519 whole entry): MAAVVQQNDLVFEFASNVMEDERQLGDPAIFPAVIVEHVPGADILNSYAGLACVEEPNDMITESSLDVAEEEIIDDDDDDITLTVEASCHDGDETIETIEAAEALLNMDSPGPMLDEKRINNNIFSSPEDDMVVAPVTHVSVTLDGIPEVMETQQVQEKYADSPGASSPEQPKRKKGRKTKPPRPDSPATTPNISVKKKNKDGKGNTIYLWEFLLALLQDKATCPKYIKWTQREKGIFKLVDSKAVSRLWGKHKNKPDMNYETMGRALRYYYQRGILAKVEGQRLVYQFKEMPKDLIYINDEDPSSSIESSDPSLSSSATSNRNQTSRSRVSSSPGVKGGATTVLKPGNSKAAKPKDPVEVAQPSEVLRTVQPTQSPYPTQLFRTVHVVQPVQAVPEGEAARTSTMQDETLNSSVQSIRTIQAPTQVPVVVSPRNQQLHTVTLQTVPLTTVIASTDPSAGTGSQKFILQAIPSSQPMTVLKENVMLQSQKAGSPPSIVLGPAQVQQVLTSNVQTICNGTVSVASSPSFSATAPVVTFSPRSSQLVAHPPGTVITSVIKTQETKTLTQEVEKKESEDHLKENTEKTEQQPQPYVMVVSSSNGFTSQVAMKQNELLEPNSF
Chain of ELF4 (Q99607 whole entry): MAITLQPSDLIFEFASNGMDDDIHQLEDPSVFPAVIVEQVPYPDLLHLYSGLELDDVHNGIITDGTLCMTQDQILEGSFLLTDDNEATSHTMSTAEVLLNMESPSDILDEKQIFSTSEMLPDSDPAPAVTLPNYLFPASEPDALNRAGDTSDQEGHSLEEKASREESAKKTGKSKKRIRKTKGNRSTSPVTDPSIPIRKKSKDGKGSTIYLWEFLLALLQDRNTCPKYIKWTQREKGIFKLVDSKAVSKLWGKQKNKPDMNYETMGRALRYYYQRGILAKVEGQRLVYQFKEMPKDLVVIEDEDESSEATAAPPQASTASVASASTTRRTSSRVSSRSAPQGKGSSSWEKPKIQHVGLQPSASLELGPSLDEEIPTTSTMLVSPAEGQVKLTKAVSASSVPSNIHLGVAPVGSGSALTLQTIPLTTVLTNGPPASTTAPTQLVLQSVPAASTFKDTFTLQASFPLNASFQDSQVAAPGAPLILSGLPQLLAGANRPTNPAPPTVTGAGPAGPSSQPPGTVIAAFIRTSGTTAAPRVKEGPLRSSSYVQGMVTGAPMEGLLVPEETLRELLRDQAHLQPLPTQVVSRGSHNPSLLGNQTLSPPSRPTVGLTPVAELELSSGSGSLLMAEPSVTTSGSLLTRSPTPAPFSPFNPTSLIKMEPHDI
Chain of HSF1 (Q00613 whole entry): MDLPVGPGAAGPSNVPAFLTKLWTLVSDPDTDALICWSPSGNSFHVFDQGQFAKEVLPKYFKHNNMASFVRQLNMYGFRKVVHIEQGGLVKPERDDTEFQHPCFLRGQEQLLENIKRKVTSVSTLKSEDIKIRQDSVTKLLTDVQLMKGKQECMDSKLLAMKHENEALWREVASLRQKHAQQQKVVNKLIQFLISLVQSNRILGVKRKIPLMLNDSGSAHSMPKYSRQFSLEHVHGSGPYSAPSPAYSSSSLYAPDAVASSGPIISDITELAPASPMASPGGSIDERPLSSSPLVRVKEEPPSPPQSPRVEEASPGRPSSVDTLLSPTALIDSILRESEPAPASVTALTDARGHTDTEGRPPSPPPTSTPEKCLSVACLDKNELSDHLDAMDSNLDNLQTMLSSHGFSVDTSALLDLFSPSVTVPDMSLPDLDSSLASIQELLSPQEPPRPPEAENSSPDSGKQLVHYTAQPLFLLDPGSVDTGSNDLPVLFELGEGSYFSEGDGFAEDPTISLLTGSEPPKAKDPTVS

Take TACTTA: the binding signal is 1.17 fold enrichment (6-mer frequency, TF over GST control) in experiment [1]; 1.18 fold enrichment (6-mer frequency, TF over GST control) in experiment [2]; 1.15 fold enrichment (6-mer frequency, TF over GST control) in experiment [3]; 1.16 fold enrichment (6-mer frequency, TF over GST control) in experiment [4]; 1.22 fold enrichment (6-mer frequency, TF over GST control) in [5]; 1.33 fold enrichment (6-mer frequency, TF over GST control) in experiment [6]. For the same sequence, the binding signal in [7] is 1.21 fold enrichment (6-mer frequency, TF over GST control); in [8], 1.15 fold enrichment (6-mer frequency, TF over GST control); in experiment [9] it was 1.42 fold enrichment (6-mer frequency, TF over GST control); in experiment [10], 1.12 fold enrichment (6-mer frequency, TF over GST control); in experiment [11], 1.17 fold enrichment (6-mer frequency, TF over GST control); in [12] it was 1.7 fold enrichment (6-mer frequency, TF over GST control). The binding signal in [13] is 1.12 fold enrichment (6-mer frequency, TF over GST control); in [14], 1.21 fold enrichment (6-mer frequency, TF over GST control); in [15], 1.25 fold enrichment (6-mer frequency, TF over GST control); in experiment [16], 1.16 fold enrichment (6-mer frequency, TF over GST control); in experiment [17] it was 1.33 fold enrichment (6-mer frequency, TF over GST control); in experiment [18] it was 2.6 fold enrichment (6-mer frequency, TF over GST control). Further, the binding signal in [19] is 1.24 fold enrichment (6-mer frequency, TF over GST control).
